An excerpt weighted towards active compounds, which were near 1.7% of everything screened.
p53ts 39C tox = p53ts cell cytotoxicity, nonpermissive temperature; H1299-p53A138V viability at 39C, ATP luminescence, 24 h; Potency, µM (top dose mostly 46.1 µM), actives largely listed as cytotoxic; 1.5% of 130,000 active; further: nearly all actives have a fitted effect of over 55% in size
p53ts 32C tox = p53ts cell cytotoxicity, permissive temperature | H1299-p53A138V at 32C, ATP luminescence viability, 24 h | Potency, µM (series often up to 46.1 µM), actives largely listed as cytotoxic | 0.93% of 130,000 active; further: nearly all actives have a fitted effect of over 55% in size
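ATP-content luminescence (ATPlite) read-out after 24 h compound exposure at 32C in H1299-p53A138V cells (600/well). Tested up to 46 uM. Normalized to DMSO (0%) and 100 uM tamoxifen (100% killing); Hill-fit AC50.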
IkB sig inh = IkB pathway inhibition in ABC-DLBCL cells; ABC-DLBCL IkBa-CBG/CBR dual luciferase ratio, 4 h; response scale: scaled: untreated 0%, proteasome inhibitor 100%; Potency, µM (titrated, usually from 57.1 µM); 0.04% of 110,000 active; AID 445; active means well fitted curve in the direction sought with a large enough effect in the signal ratio, not every such curve was filed as active; inconclusive means small, poorly fitted or top-dose-only effect, or a change in a side signal; the % refers to the signal ratio;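 further: the direction sought is a rising ratio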
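Luminescence ratio of IκBα-fused green versus native red beetle luciferase in OCI-Ly3 cells, 4 h post-doxycycline with compound; red signal alone, scaled from basal (0%) to zero light (-100%), flagged nonspecific or cytotoxic effects.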
Peg3 imprint = genomic imprint erasure induction. Potency, µM (highest dose often 60.7 µM), usual class: activators. mouse ES Peg3-LacZ reporter, beta-gal luminescence, 40 h. 0.02% of 110,000 active
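Each well holds 300 Peg3LacZ-Neo (maternal) female ES cells incubated 40 h at 37C, 5% CO2. LacZ is measured by BetaGlo luminescence, with AC50 and maximum efficacy derived from dose-response curves.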
Hits are given with their value; . = inactive; ? = inconclusive; / = no result given; [ ] = another dose, or the depositor's remark. Unless noted, the call rests on the fitted dose curve; in most records, active means well fitted curve in the direction sought with a large enough effect; inconclusive means small, poorly fitted or top-dose-only effect, or another doubt; inactive means no such curve, though single readings can be large; an effect the other way counts as inactive or inconclusive.

SMILES | p53ts 39C tox | p53ts 32C tox | IkB sig inh | Peg3 imprint
Cc1ccc(NC(=O)c2cccc(Cl)c2)nc1 | . | . | . | .
CN(C)c1ccc(-c2nc(-c3cccs3)c(-c3cccs3)[nH]2)cc1 | ? | . | ? | .[10.9 µM]
CCS(=O)(=O)c1ncc(Cl)c(C(=O)N2CCN(c3cccc(Cl)c3)CC2)n1 | 2.5µM | 13µM | ? | .[10.9 µM]
Cn1cnc(S(=O)(=O)N2CCC(C(=O)NCc3ccccc3Cl)CC2)c1 | . | . | . | .[10.9 µM]
COc1cccc(NC(=O)c2cnc(SCC(=O)N3CCOCC3)n(C)c2=O)c1 | 13µM | . | ? | .[10.9 µM]
Cc1ccc(-c2nc(CS(=O)CC(=O)N3CCN(c4cccc(Cl)c4)CC3)c(C)o2)cc1 (centres undefined) | 13µM | . | . | .[10.9 µM]
CCCCCCCCC(=O)NCc1cc(OC)c(O)cc1I | 32µM | . | ? | .
O=[N+]([O-])c1ccc(C(c2sc3nc(-c4ccco4)nn3c2O)N2CCN(Cc3ccccc3)CC2)cc1 (centres undefined) | . | . | . | .[10.9 µM]
O=C(Nc1cccc(C(F)(F)F)c1)c1ccc(F)c(S(=O)(=O)N2CCc3ccccc3C2)c1 | . | . | ? | .[10.9 µM]
CCOc1ccc(C2C(=O)N(C3CCCCCC3)CC(=O)N2Cc2ccccc2)cc1OC (centres undefined) | ? | . | . | .[10.9 µM]
CCC(=O)Nc1cccc(-c2nc3ccccc3c(=O)o2)c1 | 10µM | 13µM | ? | .
Cc1cccc(N/C=C/C(=O)c2cccs2)c1C | 10µM | / | / | /
Cc1ccc(/C=C/c2nc3ccccc3n2S(=O)(=O)c2ccc(Br)cc2)cc1 | 6.3µM | 5µM | ? | .[10.9 µM]
COc1ccccc1C(=O)Nc1ccc(OCc2cc(=O)n3cccc(C)c3n2)cc1 | . | . | . | .[10.9 µM]
Cc1cc(C)c2sc(N(Cc3cccnc3)C(=O)CCS(=O)(=O)c3ccccc3)nc2c1 | 15.8µM | . | . | .[10.9 µM]
CCOc1ccc(-c2n[nH]c3c2C(c2cccs2)N(c2ccc(Br)cc2)C3=O)cc1 (centres undefined) | . | . | . | .[10.9 µM]
O=S(=O)(NCCNC/C=C\c1ccc(Br)cc1)c1cccc2cnccc12 | 16µM | ? | . | /
CCN(CC)c1ccc2c(c1)oc(=O)c1c(Cl)cc(=O)oc12 | 13µM | 13µM | ? | .
CCCOc1ccc(-c2nc3ccccc3c(=O)o2)cc1 | 5µM | 10µM | . | .[10.9 µM]
CC(C)c1nn2c(=O)cc(COC(=O)CNC(=O)c3ccccc3Cl)nc2s1 | . | . | . | .[10.9 µM]
Cc1ccc2nc(-c3cccnc3)oc2c1 | ? | ? | . | .
CC1(C)COCN1S(=O)(=O)c1ccc(C(=O)Nc2nnc(-c3ccc(Cl)s3)o2)cc1 | 7.9µM | ? | . | .
COc1ccc(NC(=O)CCCS(=O)(=O)c2nc(-c3ccc(OC)c(OC)c3)cc(C(F)(F)F)n2)cc1OC | 2.5µM | ? | ? | .[10.9 µM]
CC(C)c1ccc(OC(=O)c2cc(-c3ccccc3)on2)cc1 | . | . | . | .[10.9 µM]
CC(=O)Oc1ccc(/C=C\C(=O)C[C@@H]2O[C@@H](Oc3cc(OC(C)=O)c4c(c3)O[C@@H](c3ccc(OC(C)=O)cc3)CC4=O)[C@H](OC(C)=O)[C@H](OC(C)=O)[C@@H]2OC(C)=O)cc1 | / | / | .[11.4 µM] | /
SMILES | p53ts 39C tox | p53ts 32C tox | IkB sig inh | Peg3 imprint
Cc1ccc(C(=O)Nc2ccc(Cl)cn2)cc1 | ? | 7.9µM | ? | .
COCCn1c(=O)c(CCc2ccccc2)nc2cnc(N(C)C)nc21 | . | . | .[11.4 µM] | .
CCC(=O)NCCc1nc2cc(NC(=O)c3cccc(Br)c3)ccc2n1C | 10µM | 13µM | . | .[10.9 µM]
O=c1oc2ccccc2cc1-c1cn2cc(Cc3ccc(F)cc3)sc2n1 | . | . | . | .[10.9 µM]
COc1ccc(CCNC(=O)c2ccc3c(c2)nc2n3CCCCC2)cc1OC | . | . | ? | .[10.9 µM]
COc1cc(NC(=O)c2cc3ccccn3n2)cc(OC)c1OC | . | . | . | .[10.9 µM]
COc1c(Cl)cc(C(=O)Nc2cccc(-c3nc4ccccc4[nH]3)c2)cc1Cl | 13µM | ? | ? | .[10.9 µM]
OC(COc1ccc(Cl)c2ccccc12)CN1CCN(c2ccccn2)CC1 (centres undefined) | 16µM | ? | ? | .
Cn1cc(-c2cc3n(n2)CCC(=O)N3CCCC(=O)Nc2ccc(Cl)cc2)c2ccccc21 | . | . | ? | .[10.9 µM]
COc1ccccc1-c1cc(C(F)(F)F)nc(S(=O)(=O)CCCC(=O)N2CCOCC2)n1 | ? | ? | ? | .
C[C@H]1[C@H](C)CC[C@]2(C(=O)O)CC[C@]3(C)C(=CC[C@@H]4[C@]5(C)C[C@H](O)[C@@H](O)[C@@](C)(CO)[C@@H]5[C@H](O)C[C@@]43C)[C@H]12 | .[9.22 µM] | .[9.22 µM] | .[11.4 µM] | /
Cc1ccccc1CCNC(=O)c1cc2ccccn2n1 | 10µM | ? | ? | .[10.9 µM]
CCCOc1ccc(-c2nnc(-c3ccco3)o2)cc1 | ? | 13µM | . | .
COc1cc(S(=O)(=O)n2c(C)nc3ccccc32)ccc1F | . | . | . | .
CCc1nnc(NC(=O)c2nc(S(=O)(=O)Cc3ccc(C)cc3)ncc2Cl)s1 | 6.3µM | 16µM | ? | .[10.9 µM]
Cc1ccc(NC(=O)c2cc3ccccn3n2)cc1F | ? | 12.6µM | . | .[10.9 µM]
